In article PMC6212790, “How bacterial xenogeneic silencer rok distinguishes foreign from self DNA in its resident genome”:
In all, about 33,000 sequences were measured (“e-score”: median about -0.037, highest 2% from about 0.34 on). For the sample, the highest values were picked, then their nearest neighbours and some sequences at random.

What follows are sequences tested against T1, GST-Rok (full length) (Bacillus subtilis subsp. subtilis str. …, UniProt O34857 1-191) (assay: protein binding microarray; Rok is a gene silencer of Bacillus subtilis; high values mean tight binding). Settings: protein: recombinant; tags: GST (pTH5325, pDEST15-Magic modified); dsDNA, one strand shown.
T1 sequence: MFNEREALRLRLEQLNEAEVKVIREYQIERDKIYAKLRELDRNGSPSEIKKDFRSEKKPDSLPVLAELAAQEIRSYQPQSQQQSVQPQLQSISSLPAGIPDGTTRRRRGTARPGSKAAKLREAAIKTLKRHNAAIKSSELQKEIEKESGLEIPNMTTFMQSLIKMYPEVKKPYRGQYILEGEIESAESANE
Method in brief: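 Every oligonucleotide joins a 25-mer constant primer to a 35-mer variable part drawn from a de Bruijn sequence of order 10, so each non-palindromic 8-mer appears at least 32 times and each palindromic 8-mer 16 times. The preference for every 8-mer is reported as a unitless, rank-based enrichment score (E-score). This score spans 0.5 for the most favored 8-mer to −0.5 for the most disfavored.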

Compared with AGGTCCAG, ACTGGCCG is higher in binding signal: -0.187 E-score for the first, 0.00991 E-score for the second.

Compared with AGCGGCTC, GTCGCTTA is higher in binding signal: -0.196 E-score for the first, -0.0639 E-score for the second.

First: GTTACATA
Second: AACGTTAT
The binding signal of the first is lower: 0.212 E-score for the first, 0.216 E-score for the second.

Going from AACGTTAG to AACGTTAC, the binding signal falls from 0.344 E-score to -0.0148 E-score.

Going from GCATTCCA to CGCGTCCA, the binding signal falls from -0.149 E-score to -0.16 E-score.

Going from ATGCTTCG to GCGCAGAA, the binding signal falls from -0.00471 E-score to -0.0702 E-score.

Compared with GGTATACA, ACTATACA is higher in binding signal: 0.187 E-score for the first, 0.322 E-score for the second.

Compared with TATATACA, TGTATACA is lower in binding signal: 0.409 E-score for the first, 0.351 E-score for the second.

First: AATATACA
Second: GATATACC
The binding signal of the first is higher: 0.388 E-score for the first, 0.291 E-score for the second.

Going from AATATACC to CGTATACA, the binding signal falls from 0.394 E-score to 0.227 E-score.

Compared with CATATACA, CATATACC is higher in binding signal: 0.258 E-score for the first, 0.259 E-score for the second.

Compared with AATACACA, GATATACA is higher in binding signal: 0.234 E-score for the first, 0.25 E-score for the second.

Going from GCTGCTGA to CTTCCTTA, the binding signal rises from -0.177 E-score to -0.172 E-score.

Compared with CTAGGAAG, AGTACGCA is higher in binding signal: -0.0907 E-score for the first, 0.194 E-score for the second.

Going from AGTATACA to AGTATACC, the binding signal falls from 0.271 E-score to 0.164 E-score.

Compared with ACTATACT, AATATACG is higher in binding signal: 0.26 E-score for the first, 0.268 E-score for the second.

Compared with AATATACT, AGTATACT is lower in binding signal: 0.395 E-score for the first, 0.338 E-score for the second.

Compared with CATAAAAG, AGTGCGTC is lower in binding signal: 0.102 E-score for the first, 0.0828 E-score for the second.

Compared with ACCTCCAA, TCACGTGA is lower in binding signal: -0.0283 E-score for the first, -0.0446 E-score for the second.

Going from TGGCCGAA to ACCTAGAC, the binding signal rises from -0.123 E-score to 0.0548 E-score.

Going from CATTATAC to CATTATAA, the binding signal falls from 0.265 E-score to 0.228 E-score.

Going from GATTATAC to AGTTATAT, the binding signal rises from 0.217 E-score to 0.291 E-score.

First: AATTATAT
Second: CATTATAG
The binding signal of the first is higher: 0.407 E-score for the first, 0.255 E-score for the second.

Going from AATTATAC to ACTTATAT, the binding signal falls from 0.377 E-score to 0.332 E-score.

Going from AATTATAA to AATTATCG, the binding signal falls from 0.361 E-score to 0.217 E-score.

Compared with AATTATAG, GATTATAA is lower in binding signal: 0.381 E-score for the first, 0.208 E-score for the second.

Going from ACAGGTCT to TGCTGAAA, the binding signal rises from -0.119 E-score to -0.0464 E-score.

Compared with GCAACTGA, ACAAGTAA is higher in binding signal: -0.0401 E-score for the first, 0.185 E-score for the second.

Compared with ACCTATGG, GACAATGA is higher in binding signal: -0.177 E-score for the first, -0.0569 E-score for the second.

Going from GTCATCTA to GCAGACGC, the binding signal falls from 0.113 E-score to -0.181 E-score.

Compared with ATGGTAAC, CACTAGTG is lower in binding signal: 0.214 E-score for the first, 0.0643 E-score for the second.

Going from AACTAGTT to TACTAGGA, the binding signal falls from 0.441 E-score to 0.183 E-score.

First: TACTAGTA
Second: AACTAGTC
The binding signal of the first is higher: 0.45 E-score for the first, 0.206 E-score for the second.

First: TACTAGCA
Second: AACTAGTG
The binding signal of the first is lower: 0.243 E-score for the first, 0.39 E-score for the second.

Compared with GGCTAGTA, AACTAGCG is higher in binding signal: 0.0598 E-score for the first, 0.241 E-score for the second.

Compared with AGCTAGTC, AGCTAGTA is higher in binding signal: 0.078 E-score for the first, 0.373 E-score for the second.

Going from AACTAGCT to CTGACCAC, the binding signal falls from 0.317 E-score to -0.141 E-score.

Going from ACCGGACT to ATTGTTAC, the binding signal rises from -0.00817 E-score to 0.15 E-score.

First: AAGCTTCC
Second: CTAGCTTA
The binding signal of the first is lower: -0.103 E-score for the first, 0.26 E-score for the second.

Compared with AAGTCGAT, GATCTCAA is lower in binding signal: 0.0686 E-score for the first, -0.162 E-score for the second.

First: CCGCTCAG
Second: AACTAGGG
The binding signal of the first is lower: -0.0853 E-score for the first, -0.00258 E-score for the second.

First: GACTAGGA
Second: GACTAGTC
The binding signal of the first is lower: -0.00844 E-score for the first, 0.224 E-score for the second.

Compared with AACTAGGT, CACTAGTA is lower in binding signal: 0.361 E-score for the first, 0.205 E-score for the second.

Going from AACTAGTA to AACTAGGC, the binding signal falls from 0.471 E-score to 0.118 E-score.

First: ACCTAGTA
Second: GACTAGTA
The binding signal of the first is lower: 0.292 E-score for the first, 0.365 E-score for the second.

First: CCGAATTA
Second: AGAGTGAA
The binding signal of the first is higher: 0.235 E-score for the first, -0.0866 E-score for the second.

Compared with GTAAGCAA, ACCTTACT is higher in binding signal: 0.0243 E-score for the first, 0.101 E-score for the second.

First: GGTAATCA
Second: AGTAATTG
The binding signal of the first is lower: 0.0323 E-score for the first, 0.29 E-score for the second.

Going from AGTAATTA to GATAATTA, the binding signal falls from 0.381 E-score to 0.223 E-score.

Going from GGTAATTA to CGTAATTA, the binding signal falls from 0.375 E-score to 0.328 E-score.

First: CATAATTC
Second: AGTAATTC
The binding signal of the first is lower: 0.126 E-score for the first, 0.29 E-score for the second.

Compared with CATAATTA, CACAGTGA is lower in binding signal: 0.362 E-score for the first, 0.137 E-score for the second.

Going from TAATTTCA to GCTACGTA, the binding signal rises from 0.273 E-score to 0.298 E-score.

First: ACCGGCAT
Second: GGAAGGTA
The binding signal of the first is lower: -0.0275 E-score for the first, 0.0109 E-score for the second.

Going from CCCGGCAC to GTAAACGA, the binding signal rises from -0.109 E-score to -0.0497 E-score.

Going from CTAAACGA to ATAAACTG, the binding signal rises from -0.072 E-score to 0.175 E-score.

First: GTAAACTA
Second: ATAAACTA
The binding signal of the first is lower: 0.351 E-score for the first, 0.361 E-score for the second.

First: ATAAACTC
Second: CTAAACTC
The binding signal of the first is lower: 0.15 E-score for the first, 0.235 E-score for the second.

First: GTAAACAA
Second: CTAAACTA
The binding signal of the first is lower: 0.0786 E-score for the first, 0.336 E-score for the second.

Compared with AAAACTCT, AAGGACGA is lower in binding signal: 0.171 E-score for the first, -0.157 E-score for the second.

First: CTCATCCA
Second: GCTCCTAC
The binding signal of the first is higher: 0.013 E-score for the first, -0.158 E-score for the second.

Going from ACAAGACG to CGTTAAGA, the binding signal falls from -0.0878 E-score to -0.0916 E-score.

Going from ATAACACG to GACTGATA, the binding signal rises from 0.22 E-score to 0.238 E-score.

Compared with CAGAATAG, CGTTCGGA is lower in binding signal: 0.106 E-score for the first, -0.107 E-score for the second.
